PubChem BioAssay AID624404 (Broad Institute, 2012)
Screen size: about 1,800 compounds; about 710 (39%) were called active. About 28% were inconclusive and are not listed.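 The calls were made as follows: active = luciferase signal rise whose fitted curve crosses a set activity limit at or below the top valid tested dose; inconclusive = flat fit with 30 to 70% rise, or poor fit; inactive = signal falling, flat within 30%, or crossing above top dose.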 Only a sample is shown. Entries with a potency or affinity are not part of this list.

Test: reporter signal increase, D54 LucT cells – cell-based, luminescence, cherry pick, counter-screen for N-linked glycosylation inhibitor project, dose response (AID 624404)
Details: D54 LucT luciferase reporter counterscreen, 24 h; series mostly up to 19.5 µM

Compound | outcome
Cc1nc([N+](=O)[O-])c(Sc2nc3ccccc3[nH]2)n1Cc1ccccc1 | inactive
COc1ccc(OC)c(NS(=O)(=O)c2ccc(SC)cc2)c1 | inactive
O=C1/C(=C/c2ccccc2)CCc2ccc(Cl)nc21 | inactive
c1cc2c3c(cccc3c1)C(N1CCCCC1)=N2 | inactive
Nc1c(N(CCC2=CCCCC2)C(=O)COc2ccc(F)cc2Cl)c(=O)[nH]c(=O)n1Cc1ccccc1 | inactive
COc1ccc(-c2cc(C(F)F)n3ncc(C(=O)N4CCc5ccccc54)c3n2)cc1 | inactive
O=c1cc(-c2ccccc2)[nH]n1-c1nc2ccccc2[nH]1 | inactive
CCCCCc1ccc(OCCC[n+]2ccccc2)c(CCCCC)c1 | inactive
Cc1cnc(C(=O)OCC(=O)NC2CCCCCCC2)cn1 | inactive
NC(=O)[C@H]1CC2(CC(c3cccc(NC(=O)COc4ccc(Cl)cc4)c3)=NO2)CN1C(=O)C(c1ccccc1)c1ccccc1 (stereo partly specified) | inactive
O=C(N/N=C\c1cccnc1)c1cc(-c2ccccc2)nc2c(Cl)cccc12 | inactive
COc1ccc(NC(=O)c2nc(C)c(C3(C)CC(c4ccccc4)=NO3)s2)cc1 (stereo unspecified) | inactive
CCOC(=O)C1=C(Cc2ccc(F)cc2)C(=O)c2ccccc2C1=O | inactive
CCOC(=O)c1c(C)nc2sc3c(=O)n(-c4ccc(C)cc4)cnc3c2c1-c1ccc(OC)cc1 | inactive
COc1ccc(Cn2c(=O)cc(N)n(-c3ccccc3C)c2=O)cc1 | inactive
COC(=O)c1ccccc1NC(=O)Cn1nnc(-c2ccc(OC)cc2)n1 | inactive
CC(C)CN(C(=O)COC(=O)CCSc1ccc(Cl)cc1)c1c(N)n(Cc2ccccc2)c(=O)[nH]c1=O | inactive
CCOc1ccc(OCC(=O)N(CCC2=CCCCC2)c2c(N)n(Cc3ccccc3)c(=O)[nH]c2=O)cc1 | inactive
COc1ccc(-c2cc(-c3ccccc3)c(C#N)c(S(C)=O)n2)cc1 (stereo unspecified) | inactive
Cc1cc(Br)cc2c(C(=O)Nc3c(C)n(C)n(-c4ccccc4)c3=O)cc(-c3cccs3)nc12 | inactive
CCCn1c(CN2CCN(C(=O)OCC)CC2)nc2cc(NC(=O)CC)ccc21 | inactive
CN1CCN(CC(=O)Nc2cc(N(C)C)nc3ccccc23)CC1 | inactive

Compound | outcome
CC(C)(C)NCC(O)CON=C1c2ccccc2-c2ccccc21 (stereo unspecified) | inactive
Cc1ccccc1OCCOC(=O)c1c(-c2ccccc2)noc1C | inactive
Cc1ccc(-c2cc(C(F)F)n3ncc(C(=O)N4CCc5ccccc54)c3n2)cc1 | inactive
CC(C)Oc1ccccc1C1CC(=O)Nc2cc3c(cc21)OCO3 (stereo unspecified) | inactive
CCOc1cccc2sc(Nc3nc4ccc(NC(C)=O)cc4s3)nc12 | inactive
CCc1ccc2nc3nc(C)cc(C)c3c(N)c2c1 | inactive
Cc1cc(C)c2c(N)c3ccccc3nc2n1 | inactive
COC(=O)C1=C(C(=O)OC)[C@@H]2N(Cc3ccccc3)c3ccccc3[C@@]23C[C@@H](C(=O)OC)N(C(=O)c2cc(C)oc2C)C3=N1 | inactive
C=CCN1c2ccccc2[C@]23C[C@@H](C(=O)OC)N(C(=O)c4ccc(Br)cc4)C2=NC(C(=O)OC)=C(C(=O)OC)[C@H]13 | inactive
CCCOC(=O)c1[nH]c2c(c1C)C(=O)CC(c1cccs1)C2 (stereo unspecified) | inactive
COc1ccc(/C=C2\SC(=S)N(CCC(=O)NC3CCCC3)C2=O)cc1OC | inactive
COc1cc(/C=C2/C(=O)N(C)C(=S)N2C)ccc1OCc1cccc(F)c1 | inactive
COc1cc2c3c(cccc3c1)C(=O)N(CCN1CCCC1)C2=O | inactive
Cc1ccc(C)c(N2CCN(S(=O)(=O)c3ccc(-c4ccc(=O)[nH]n4)o3)CC2)c1 | inactive
CC(=O)c1cccc(-c2ccnc3c2CC(C(=O)NCc2cccs2)O3)c1 (stereo unspecified) | inactive
CC1(C(=O)NCc2cccs2)Cc2c(-c3ccc(C(N)=O)cc3)ccnc2O1 (stereo unspecified) | inactive
CC(=O)Nc1cccc(-c2ccnc3c2CC(C(=O)NCc2ccc(F)c(F)c2)O3)c1 (stereo unspecified) | inactive
Cc1ccc(CNC(=O)Cc2ccc(-n3c(=O)[nH]c4ccsc4c3=O)cc2)cc1 | inactive
COc1cc(C2CC(=O)Nc3cc(C)c(C)cc32)cc(OC)c1OC (stereo unspecified) | inactive
CN1CCN(C(c2ccc(Br)cc2)c2cc(Cl)c3cccnc3c2O)CC1 (stereo unspecified) | inactive
COc1ccc2noc3c2c1C(=O)c1ccccc1-3 | inactive
COc1cc(C)c2sc3ccccc3c(=O)c2c1NCCN(C)C | inactive

Compound | outcome
CN(C)CCNc1ccc2nnn3c4ccc(O)cc4c(=O)c1c23 | inactive
COc1ccc2sc3cccc(NCCN(C)C)c3c(=O)c2c1 | inactive
CCN(CC)CCCNc1ccc2ncn3c4ccc(O)cc4c(=O)c1c23 | inactive
COc1ccc(-n2c(C)cc(C(=O)CCl)c2C)cc1 | inactive
c1ccc2sc(Sc3ncnc4sccc34)nc2c1 | inactive
COc1ccc2c(C)nc(Nc3nc(-c4ccccc4)cc(=O)[nH]3)nc2c1 | inactive
COc1ccc(C2=NOC(C(=O)NCc3ccco3)C2)cc1OC (stereo unspecified) | inactive
O=C(NCc1cccs1)C1CC(c2ccc(Cl)c(Cl)c2)=NO1 (stereo unspecified) | inactive
COc1cc(OC)c(C2=NOC(C(=O)NCc3cccs3)C2)cc1Cl (stereo unspecified) | inactive
CC(=O)c1cccc(NC(=O)CSc2ncc(C(=O)Nc3ccccc3)c(=O)n2C)c1 | inactive
Cn1c(SCC(=O)c2ccccc2)ncc(C(=O)Nc2ccc(F)cc2)c1=O | inactive
CCn1cc2nc(SCC(=O)Nc3ccc(OC)cc3OC)n(Cc3ccc(OC)cc3)c(=O)c2n1 | inactive
COc1ccc(CN(C)c2ncnc3sccc23)c(OC)c1OC | inactive
O=C(N/N=C/c1cccnc1)c1cc(-c2ccc(Br)cc2)nc2ccccc12 | inactive
NC(N)=N/N=C/c1ccc2cccc(OCc3ccccc3)c2n1 | inactive
Cc1ccc(/C=N/NC(=O)c2c(C)nc3ccc(Br)cn23)cc1 | inactive
Cc1ccc(/C=N/NC(=O)CCn2nc(C)cc2C)c(C)c1 | inactive
Brc1ccc(CSc2ccc3nnc(-c4cccnc4)n3n2)cc1 | inactive
Cc1ccccc1OCCc1c(C)[nH]c(=S)[nH]c1=O | inactive
CCN1Cc2c(/C=C/c3ccccc3)nc3ccc(OC)cc3c2N(c2cccc(Cl)c2)C1 | inactive
O=C(Nc1nc2ccccc2c(=O)s1)c1ccco1 | inactive
COc1cc2nc(NC(=O)c3ccccc3)sc(=O)c2cc1OC | inactive

Compound | outcome
Cc1ccc(C(=O)NC(=C(Cl)Cl)S(=O)(=O)c2ccc(C)cc2)cc1 | inactive
CC(=O)N(C1=C(Cl)C(=O)c2ccccc2C1=O)C1CCCCC1 | inactive
COc1ccccc1OCC(=O)NNC(=O)c1ccoc1C | inactive
COc1cc2cc(C(c3nnnn3C(C)(C)C)N3CCc4ccccc4C3)c(=O)[nH]c2cc1OC (stereo unspecified) | inactive
CC(=O)c1ccc(Oc2cc(C)nc(-n3nc(C)cc3C)n2)cc1 | inactive
Cc1cc(Nc2cc(Cl)cc(Cl)c2)nc(N)n1 | inactive
CCN1/C(=C/c2ccc3ccccc3[n+]2CC)C=Cc2ccccc21 | inactive
CCCCCCCCCCn1c2c(c(=N)c3c1CCC3)CCC2 | inactive
COc1ccc2cc(C)c3nnc(SCC(=O)Nc4nc(-c5ccc(F)cc5)cs4)n3c2c1 | inactive
COCCN(C(=O)CCl)C(C(=O)NC1CCCCC1)c1ccccc1C (stereo unspecified) | inactive
COc1ccc(C(C)(O)c2nc(-c3ccc(F)cc3OC)cs2)cc1 (stereo unspecified) | inactive
Nc1cccc2c1C(=O)N(C(=O)/C=C/c1ccc(F)cc1)C2=O | inactive
CC(=O)Cn1ncc(Br)c(Br)c1=O | inactive
Cn1c(Cl)cnc1C1CC(=O)c2cc(Cl)ccc2O1 (stereo unspecified) | inactive
O=C(Nc1ccc(N2CCCC2)c(Cl)c1)c1ccc([N+](=O)[O-])o1 | inactive
Cc1c(C(=O)Nc2ccc3oc(-c4cccnc4)nc3c2)oc2ccccc12 | inactive
O=C(N/N=C\C=C\c1ccc([N+](=O)[O-])o1)c1cccs1 | inactive
O=C(Nc1ccc(-c2nc3cc(NC(=O)c4cccs4)ccc3o2)cc1)c1cccs1 | inactive
O=C(NCc1ccccc1)C(=O)NCC1COc2ccccc2O1 (stereo unspecified) | inactive
CN=c1sc(C(=O)Nc2cccc(Cl)c2)cc(=O)n1C | inactive
O=C(CN1C(=O)/C(=C\c2ccc(F)cc2)Oc2ccccc21)N1CCN(c2ccccn2)CC1 | inactive
O=C1CCCC2=C1C(c1ccc(Cl)cc1)n1c(s/c(=C\c3ccc4ccncc4c3)c1=O)=N2 (stereo unspecified) | inactive

Compound | outcome
COc1cccc(-n2c(SCC(=O)NC3CCCCC3)nc3n[nH]c(C)c3c2=N)c1 | inactive
COc1ccc(C(=O)/C=C\c2ccc(NC(=O)c3cccs3)cc2)cc1 | inactive
O=C1CCCN1CCCNc1nc(NCc2ccccc2)nc2ccsc12 | inactive
Cc1ccsc1CNc1ncnc2ccc(-c3c(C)noc3C)cc12 | inactive
COc1ccc(C(=O)c2cc([N+](=O)[O-])ccc2N2CCN(C)CC2)cc1 | inactive
CCOc1cc(/C=C/C(=O)c2ccc3c(c2)OCCO3)ccc1OCC(=O)N(C)C | inactive
CN(C)c1ccc(/C=C/C(=O)c2ccc(C(C)(C)C)cc2)cc1[N+](=O)[O-] | inactive
COc1cc(/C=C/C(=O)c2ccc3c(c2)OCCO3)cc(OC)c1OC | inactive
COC(=O)C(=Cc1ccc(-c2ccsc2C(=O)OC)o1)C(=O)OC | inactive
O=c1c2ccccc2sc2c(CO)ccc(NCCN3CCCCC3)c12 | inactive
Cc1ccc2cc3c(N)c4c(C)ccc(C)c4nc3nc2c1 | inactive
CCC1=Nc2cc(C(=O)NCc3ccco3)ccc2Sc2ccc(Cl)cc21 | inactive
CC1=Nc2cc(C(=O)NCC3CCCO3)ccc2Sc2ccc(Br)cc21 (stereo unspecified) | inactive
O=C(/C=C/c1ccc([N+](=O)[O-])cc1)/C=C/c1ccco1 | inactive
CC(NC(=O)c1cccc2ccccc12)c1ccc2c(c1)CCCC2 (stereo unspecified) | inactive
COc1cc2cc(/C=C/C(=O)c3ccco3)c(Cl)nc2cc1OC | inactive
O=C(Oc1c(Cl)cc(Cl)c2cccnc12)c1ccco1 | inactive
CCOc1ccc2[nH]c(=O)c(CN(Cc3ccc(F)cc3)C(=O)c3ccco3)cc2c1 | inactive
